# The supplement of paper PMC10338343
# ± gives the standard deviation.
# Tested on: MILI (PIWIL2) piRISC loaded with L1MC piRNA (26 nt)
# Assay: pre-steady-state target cleavage rate (min^-1); guide: L1MC piRNA 5'p-UAACUAAAUACUAUGCAAGCUGUAGG; MIWI and MILI are mouse PIWI proteins and EfPiwi is from a freshwater sponge; tags in brackets are library labels; higher = faster piRNA-guided slicing of the target
# Settings: auxiliary factor: 500 nM mouse GTSF1
# Method in brief: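 A burst-and-steady-state fit was used to obtain the pre-steady-state cleavage rate. The input data were sequencing reads of uncleaved targets, normalised to depth and to weakly complementary targets, from a […] transcribed, DNA-blocked target RNA library mixed with 1 nM active affinity-purified piRISC holding one synthetic guide, with or without 500 nM GTSF1 partner protein, in HEPES–potassium acetate buffer at 33 °C for 0–8 or 0–960 min. Three trials were pooled and k3 was capped at 0.0001 min^-1.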
# 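Note: 1 nM active piRISC with 0.1 nM target library at 33 °C single turnover.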
row,Sequence,pre-steady-state target cleavage rate
1,UCCUGGAUGAGCUUGCAUAGUAAAAAGUUA,0.0673 ± 0.016
2,UCCUGGAUCAGCUUGCAUAGUAAAUAGUAA,0.196 ± 0.033
3,UCCUGGAUGUCCUUGCAUAGUUUUUUGUUA,0.00821 ± 0.0052
4,UCCUGGAUCAGCUUGCUAAGUAUUUACAAA,0.0261 ± 0.0085
5,UCCUGCUACAGCUUGGAUAGUAUUUACUUA,0.00864 ± 0.0043
6,UCCUGCUACAGCUUGCAUAGAUUUUUCAAA,0.0091 ± 0.0044
7,UCCUCCUACAGCAAGCAUAGUAUUUACAAA,0.172 ± 0.032
8,UCCUGGAUGAGCUUGCAUAUAUUUAGUUA,0.00951 ± 0.0043
9,UCCUGGAUGUCCUAGCAUAGUAUUUAGUAA,0.143 ± 0.031
10,UCCUGGUACAGCUUGCAUUGUAUUUAGUAA,0.112 ± 0.024
11,UCCUGGAUGUCGAACCUAUAGUAUUUAGUUA,0.00362 ± 0.0029
12,UCCUGGAUGAGCUUGCAUAGUUUAUAGUUA,0.0127 ± 0.0052
13,UCCUGGAUGUGCUUGGAUAGUAUUUAGUAA,0.117 ± 0.021
14,UCCUGGUACAGCUUGCAUAGUAUUUAUUA,0.042 ± 0.016
15,UCCUGGAUGUCGAACGUUAGUAUUUAGUUA,< 0.0001
16,UCCUGGAACAGCUUGCAUAGUAUAAUGAAA,0.0341 ± 0.013
17,UCCUGGAUGUCGAAGCAUAGUAUUAUGUUA,0.00859 ± 0.0044
18,UCCUGGAUGAGCUUGCUUAGAAUUUAGUUA,0.0121 ± 0.0047

row,Sequence,pre-steady-state target cleavage rate
1,UCCUGCUUGUGCUUGCAUAGUAUUUACAAA,0.0112 ± 0.0055
2,UCCUGGUAGAGCUUGCAUAGUAUUUAGAUA,0.14 ± 0.025
3,UCCUCCUACAGCUUGCUAUGUAUUUAGUAA,0.021 ± 0.0069
4,UCCUGGAUCAGCUUGCAUACUAUUUAGAUA,0.0139 ± 0.0058
5,UCCUGGAUCAGCUUGCAUAGUAUUAUCUAA,0.0859 ± 0.021
6,UCCUGGAACAGCUUGCAUAUGUAUUUAGUUA,0.00424 ± 0.0037
7,UCCUGGAACAGCUUGCAUAGUAAAAAGUAA,0.076 ± 0.022
8,UCCUCCUACAGCUACGAUAGUAUUUACAAA,0.0587 ± 0.019
9,UCCUGGUACAGGUUGCAUAGUAUUUAGAAA,0.043 ± 0.013
10,UCCUGGAUGUGCUUCGUUAGUAUUUAGAAA,< 0.0001
11,UCCUGGAUGUCGAACCAUAGUAUUAUCAAA [g7:g15:cont:t1A],< 0.0001
12,UCCUGGAUGUCGAUGCAUAGUAUUUAGAAA,0.0516 ± 0.015
13,UCCUGGAUGUGCUAGCAUAGUAUUUACUUA,0.0865 ± 0.019
14,UCCUGGAUGUCGUUGGAAAGUAUUUAGUUA,< 0.0001
15,UCCUGGAUCAGCUUGCAAUCUAUUUAGUAA,0.0108 ± 0.0043
16,UCCUGGAUGAGCUUGCAAAGUUUUUAGUUA,0.00724 ± 0.004
17,UCCUGGAACAGCUUGCAAAGUAUUUUCAAA,0.0111 ± 0.0049
18,UCCUGCUACAGCAACCAUAGUAUUUAGUUA,0.305 ± 0.04

# Same assay, conditions: auxiliary factor: none (no GTSF1)
row,Sequence,pre-steady-state target cleavage rate
1,UCCUGGAUGUCGAACGAAUAGUAUUUAGUUA,< 0.0001
2,UCCUGGAUGUCGAACGUAUCUAUAAAGUUA,< 0.0001
3,UCCUGGAUGUCGAUCCAUAGUAUUUUGUUA,< 0.0001
4,UCCUGGAUGUCGAACGUAAGUAUUUAGUUUA,< 0.0001
